Dicer processing = inhibitors of Dicer pre-microRNA processing, primary screen, biochemical, cat-ELCCA, chemiluminescence; Endoribonuclease Dicer (Homo sapiens), Q9UPY3; cat-ELCCA pre-miR-21 Dicer processing; stronger effect = higher value; z-score at 25 µM; 47,000 compounds, 6% hits; AID 1347074, 2019; in the data active = z-score above about 3, passing the limit was not always enough;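 also: plate controls were vehicle for no effect and no enzyme for full effect; higher signal means more uncleaved substrate so more Dicer inhibition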
Target sequence (Q9UPY3 whole entry, looked up): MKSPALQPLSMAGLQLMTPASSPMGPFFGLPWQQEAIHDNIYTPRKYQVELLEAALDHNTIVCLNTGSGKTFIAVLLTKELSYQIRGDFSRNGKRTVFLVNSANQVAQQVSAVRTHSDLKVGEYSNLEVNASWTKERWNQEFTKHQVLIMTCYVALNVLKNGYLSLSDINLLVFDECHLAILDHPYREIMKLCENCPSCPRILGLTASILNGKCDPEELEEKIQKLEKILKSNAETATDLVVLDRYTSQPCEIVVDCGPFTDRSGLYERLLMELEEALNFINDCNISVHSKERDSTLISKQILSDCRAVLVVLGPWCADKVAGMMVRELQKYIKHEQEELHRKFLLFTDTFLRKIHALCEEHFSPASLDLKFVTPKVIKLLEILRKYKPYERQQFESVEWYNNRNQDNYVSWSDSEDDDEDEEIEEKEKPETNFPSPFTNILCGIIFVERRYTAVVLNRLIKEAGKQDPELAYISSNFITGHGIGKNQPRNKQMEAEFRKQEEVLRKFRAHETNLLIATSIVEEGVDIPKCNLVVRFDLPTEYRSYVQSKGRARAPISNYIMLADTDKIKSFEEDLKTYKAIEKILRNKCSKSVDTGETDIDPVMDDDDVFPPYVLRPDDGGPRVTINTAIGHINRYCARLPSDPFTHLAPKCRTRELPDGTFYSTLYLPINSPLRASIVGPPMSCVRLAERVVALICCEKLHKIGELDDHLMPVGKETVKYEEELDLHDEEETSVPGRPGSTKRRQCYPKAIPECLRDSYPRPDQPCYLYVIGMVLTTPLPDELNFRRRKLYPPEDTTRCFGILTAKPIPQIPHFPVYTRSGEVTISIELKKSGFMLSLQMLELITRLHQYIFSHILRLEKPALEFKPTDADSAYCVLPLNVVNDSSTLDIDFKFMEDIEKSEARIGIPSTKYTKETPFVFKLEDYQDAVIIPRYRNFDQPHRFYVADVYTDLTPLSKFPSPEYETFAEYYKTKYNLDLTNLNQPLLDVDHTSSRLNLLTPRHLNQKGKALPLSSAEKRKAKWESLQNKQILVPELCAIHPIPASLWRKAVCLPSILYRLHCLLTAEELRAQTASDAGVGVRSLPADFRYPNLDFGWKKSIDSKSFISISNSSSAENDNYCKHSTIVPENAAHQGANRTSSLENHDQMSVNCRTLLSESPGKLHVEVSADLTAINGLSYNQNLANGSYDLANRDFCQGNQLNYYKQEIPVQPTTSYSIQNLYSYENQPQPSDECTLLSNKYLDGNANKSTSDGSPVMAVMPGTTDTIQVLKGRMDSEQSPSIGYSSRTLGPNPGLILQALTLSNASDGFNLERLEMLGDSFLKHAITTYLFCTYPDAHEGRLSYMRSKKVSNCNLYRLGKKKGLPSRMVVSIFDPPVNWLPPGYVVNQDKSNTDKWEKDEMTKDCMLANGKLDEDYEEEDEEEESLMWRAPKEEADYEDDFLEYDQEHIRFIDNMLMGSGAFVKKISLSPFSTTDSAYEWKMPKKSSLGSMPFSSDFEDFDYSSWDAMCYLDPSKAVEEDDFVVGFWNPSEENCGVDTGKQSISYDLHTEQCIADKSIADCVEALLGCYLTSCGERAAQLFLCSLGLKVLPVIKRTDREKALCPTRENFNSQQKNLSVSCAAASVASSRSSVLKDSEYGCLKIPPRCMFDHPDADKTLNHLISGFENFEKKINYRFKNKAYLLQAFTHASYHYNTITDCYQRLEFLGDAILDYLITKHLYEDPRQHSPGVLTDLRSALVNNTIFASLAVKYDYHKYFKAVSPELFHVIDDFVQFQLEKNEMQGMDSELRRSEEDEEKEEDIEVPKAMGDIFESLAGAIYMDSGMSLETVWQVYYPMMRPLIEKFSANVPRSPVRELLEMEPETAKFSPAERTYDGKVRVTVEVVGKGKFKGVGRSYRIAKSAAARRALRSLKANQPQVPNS
Numbers without * were called inactive. The sample as a whole holds a higher share of hits than the screen did.

SMILES | Dicer processing
O=C(Nc1nc2ccccc2n1CCN1CCCCC1)C1CCCCC1 | -4.07
CNC(=O)c1ccccc1S(=O)c1ccc([N+](=O)[O-])cc1C(=O)O (centres undefined) | -1.35
COc1ccc2c(c1)CCC1C2=NN(C)C1c1ccc(F)cc1 (centres undefined) | 0.48
CCOC(=O)/C(C#N)=C/c1cn(-c2ccccc2)nc1C | -0.69
CC1=C(C(=O)OCCc2ccccc2)C(c2ccc(Br)cc2)C2=C(CCCC2=O)N1 (centres undefined) | 2.18
COc1cc(C2c3c(oc4ccccc4c3=O)C(=O)N2Cc2ccccc2Cl)ccc1O (centres undefined) | 3.21*
Nc1nc(SCc2ccc(Cl)cc2)n[nH]1 | 0.27
O=C(CNCc1ccccc1)Nc1ccc(I)cc1 | -0.1
CCOCCOC(=O)C1=C(C)NC2=C(C(=O)CCC2)C1c1ccccc1OC(C)C (centres undefined) | -0.59
CCOC(=O)/C(C#N)=C/Nc1ncc(C(F)(F)F)cc1Cl | -0.96
CCCCn1c(=O)c2c(nc3n2CCN3c2ccc(OC)cc2)n(C)c1=O | -1.26
CN1CC(=O)N/C1=N\C(=O)Nc1cccc(Cl)c1 | -1.5
COC(=O)c1csc(S(=O)(=O)NCc2nn(-c3ccccc3)nc2C)c1OC | -1.18
CCOc1ccc(C2Oc3ccc(Cl)cc3C3CC(c4ccco4)=NN32)cc1 (centres undefined) | 3.82*
Cc1nn(Cc2nnc(SCC(=O)C(C)(C)C)o2)c(C)c1Br | 1.87
CNC(=S)N1CCCN(c2ccc(C#N)cn2)CC1 | -0.51
O=c1cc(-c2ccccc2)[nH]c2ccccc12 | 3.95*
CO[C@H]1O[C@@H](COC(=O)c2ccccc2)[C@H](OC(=O)c2ccccc2)[C@H]1OC(=O)c1ccccc1 | -0.08
CCOc1nc(-c2cccc(OC)c2)ccc1-c1noc(-c2cccnc2)n1 | 1.82
Fc1cccc(CN2CCN(C3CCCC3)CC2)c1 | 3.78*
NNC(=O)CNC(=O)c1ccc(Br)cc1 | 4.75*
Cc1ccc(NC(=S)Nc2ccccc2N)c(C)c1 | 6.95*
Clc1ccc(/C=N/Nc2ncnc3c2cnn3-c2ccccc2)cc1 | 2.79
O=C(NCc1cccs1)c1nn2c(C(F)(F)F)cc(-c3cccs3)nc2c1Cl | 0.11
CC(=O)C(C)(C)OC(=O)NCc1ccccn1 | -0.61
SMILES | Dicer processing
O=C(NCc1ccc(F)cc1)c1nn2c(c1Cl)NC(c1ccco1)CC2C(F)(F)F (centres undefined) | 5.07*
S=C(Nc1ccc(Cl)cc1)Nc1ccc(Cl)cc1 | 1.77
N#CCSc1nnc(NC(=O)c2ccccc2)s1 | -0.37
CCCCNC(=O)OCCSc1ccc(C#N)cc1[N+](=O)[O-] | 0.02
CCOC(=O)c1nnn(-c2nonc2N)c1CN(C)c1ccccc1 | -0.22
O=C(Nc1ccc(OC(F)(F)F)cc1)Nc1cnn(-c2ccccc2)c1C(F)(F)F | 0.46
CC(=O)Nc1ccc(S(=O)(=O)Oc2ccccc2Cl)cc1 | -1.09
O=[N+]([O-])c1cc(S(=O)(=O)N2CCOCC2)ccc1N1CCOCC1 | -2.26
CCSc1sc(C#N)c2c1C(=O)CC(C)(C)C2 | 3.61*
COc1ccc2c(c1)c(=O)oc1cc(OCc3cc(C(=O)O)oc3C)ccc12 | -0.93
S=c1[nH]nc(CSCc2cccc3ccccc23)n1C1CCCCC1 | 3.59*
CN1CCN(C(=O)N2c3ccccc3Sc3ccccc32)CC1 | 3.39*
N#Cc1c(-c2ccc(Cl)cc2)nc(SCc2ccccc2)[nH]c1=O | 1.17
O=C(NCc1ccc(S(=O)(=O)NCCc2ccccc2)s1)c1ccccc1 | 9.6
CC1=C(C(=O)OCCOC(C)C)C(c2cccs2)C2=C(CC(c3cccs3)CC2=O)N1 (centres undefined) | 4.13*
Nc1cc(=O)n(Cc2ccccc2)c(=O)n1-c1ccccc1 | 0.82
CC1=NN(c2cccc(C(=O)O)c2)C(=O)C1 | -3.57
Cc1nc(N(C)C)c(C#N)c(C)c1[N+](=O)[O-] | -0.48
CN(Cc1ccccc1)C(=O)c1ccc([N+](=O)[O-])o1 | 3.03*
Nc1cccc(-c2cc(C(=O)O)c3ccccc3n2)c1 | -0.8
CC1(C)C2CCC(C2)C1(C)NC(=S)NCC1CCCO1 (centres undefined) | 1.54
CCOC(=O)C(=CN(C)c1ccccc1)C(=O)OCC | -0.05
CC(=O)NNC(=O)C(C)n1nnc(-c2cc(C(F)(F)F)cc(C(F)(F)F)c2)n1 (centres undefined) | -0.56
S=c1[nH]cnc2sc3c(c12)CCCC3 | -1.14
O=C(CO/N=C/c1ccc(Cl)cc1Cl)NNC(=S)Nc1cc(Cl)ccc1Cl | 5.62*
SMILES | Dicer processing
CCCCCCc1c(O)nc(SCC(=O)O)[nH]c1=O | 5.67*
O=C(O)CCC(=O)NCc1csc2ccc(Cl)cc12 | -1.45
O=C1CC(SCc2ccc(Cl)cc2)C(=O)N1c1ccccc1 (centres undefined) | -5.84
CCN(CC)c1ccc(C2C3=C(CC(C)(C)CC3=O)Nc3ncnn32)cc1 (centres undefined) | 2.24
Clc1ccccc1CNc1nc2ccccc2n1CCN1CCOCC1 | 6.49*
COC(=O)c1ccc(Br)cc1 | 0.38
O=C(C1=NNCC1c1ccccc1)c1cc2ccccc2c2ccccc12 (centres undefined) | 1.3
O=C1C=C(NCc2ccco2)CC(c2ccccc2)C1 (centres undefined) | 1.18
Cc1cc(C)c(C#N)c(Nc2ccc(F)cc2)n1 | -0.61
Cc1ccc(CNCc2ccc3c(c2)OCO3)s1 | -0.56
O=C(Nc1cc2ccccc2s1)NC1CCN(Cc2ccccc2)CC1 | -0.75
CCOC(=O)c1c(C)oc2ccc(OC(=O)N3CCOCC3)cc12 | 1.47
O=c1c(-c2cccc(Cl)c2)c(C(F)(F)F)oc2cc(O)ccc12 | -1.33
Cc1ccc(C(=O)CC(=O)c2ccc(C)cc2O)cc1 | 3.61*
CCOC(=O)c1c(O)c2ccccc2n(C)c1=O | 0.14
O=C1CC(c2ccco2)CC2=C1C(c1cccnc1)n1c(nc3ccccc31)N2 (centres undefined) | 0.79
Cc1cc(=O)oc2cc(NS(=O)(=O)c3ccccc3)ccc12 | 1.36
C=CCc1c(C)nc(SCC(=O)c2ccc(Cl)cc2)[nH]c1=O | 0.24
O=c1oc(-c2ccc(Cl)c(Cl)c2)nn1-c1cccc(C(F)(F)F)n1 | -0.48
O=C(Nc1ccc2c(c1)OCCO2)c1cccc(C(=O)Nc2ccc3c(c2)OCCO3)n1 | -0.09
COc1ccc(C(=O)/C=C(\C(=O)c2ccccc2)c2ccccc2)cc1CN1CCOCC1 | 2.88
CC1CCN(c2nc3ccccc3nc2SCC(=O)N2CCN(C3CCCC3)CC2)CC1 | 1.96
Cc1cccnc1NC(=S)Nc1ccccc1Cl | 0.39
Cc1cc(C)nc(N2N=C(CSc3ccc(Cl)cc3)CC2=O)n1 | -0.85
N/C(=N/S(=O)(=O)c1ccc(Cl)c(Cl)c1)c1ccc(Cl)cc1 | 4.55*
SMILES | Dicer processing
COc1cc(C2Nc3ccccc3NC3=C2C(=O)CC(c2ccccc2)C3)cc(Cl)c1O (centres undefined) | 3.21*
Nc1ccc2nc(CCC(=O)O)[nH]c2c1 | -4.89
C=CCN1C(=O)C2(/C(=C(/O)c3ccc(F)cc3)C(=O)C(=O)N2CCCN(C)C)c2ccccc21 (centres undefined) | 2.09
O=c1cc(C(F)(F)F)nc(-c2ccccn2)[nH]1 | -0.28
CCOC(=O)CSC(=Nc1ccccc1)C(C#N)c1nc2ccccc2[nH]1 (centres undefined) | -1.5
N=C(N)SCc1cccc(CSC(=N)N)c1F | -3.4
COc1ccc(O)c(C2=NN3C(C2)c2ccccc2OC3c2ccc(OC)c(O)c2)c1 (centres undefined) | 1
N#CC1=C(N)Oc2cc(O)ccc2C1c1ccccc1Cl (centres undefined) | 0
